# The panel holds about 83,000 compounds, 20% with a hit somewhere; the sample as a whole holds those more often.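 The test compound was applied at a single concentration to cells in 96-well plates for 48 hours, and percent growth was recorded.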 The source made the active and inactive calls. How the source made its calls: active means growth percent below 10; inactive means the rest.
# Tested on: MDA-MB-468 breast
# Test: NCI-60 one-dose screen, 48 h (100 = growth as untreated, 0 = no growth, -100 = all killed)
# Conditions: 10 µM unless noted
row,SMILES,growth
1,CCCCCCOC(=O)CC1=C(C)/C(=C/c2[nH]c(-c3ccc[nH]3)cc2OC)N=C1C,-59.7% (active)
2,CCN(CC)CC(=O)N(CC)c1ccc(C)c(Cl)c1,95.6% (inactive)
3,CC1OC(Oc2c(-c3ccc(O)c(O)c3)oc3cc(O)cc(O)c3c2=O)C(O)C(O)C1O (stereo not given),102% (inactive)
4,COc1ccc2c(c1)c(CC(=O)[Se]C)c(C)n2C(=O)c1ccc(Cl)cc1,-11.6% (active)
5,COc1ccc(-c2cc(Nc3ccnc(N4CCOCC4)n3)on2)cc1,24.8% (inactive)
6,COc1ccc(Cn2cc3c(c2-c2cc(OC)c(OC)c(OC)c2)CCCc2cnoc2-3)cc1N,46.7% (inactive)
7,CC(C)CC1C(=O)N2CCC[C@H]2C2(O)O[C@](NC(=O)C3C=C4c5cccc6[nH]c(Br)c(c56)C[C@H]4N(C)C3)(C(C)C)C(=O)N12 (stereo not given in full),20.3% (inactive)
8,CCN(CC)CCn1c2ccc(O)cc2c2sc3cc(O)ccc3c(=O)c21,47.8% (inactive)
9,CCOC(=O)c1ccc(NC(=O)CCCN(CC)CC)cc1,115% (inactive)
10,COc1cc(/C=C\c2cc(/C=C\c3ccc(O)c(OC)c3)n(C(=O)COc3ccc(Cl)cc3Cl)n2)ccc1O,12.5% (inactive)
11,CC(=O)N1N=C(c2cc3ccccc3oc2=O)CC1c1cn(-c2ccccc2)nc1-c1ccc(C)cc1 (stereo not given),94.6% (inactive)
12,COc1cc(Cl)c(C)cc1NC(=O)c1cc2ccccc2cc1O,-8.5% (active)
13,N#CC1=C(N)Oc2c(ccc3ccccc23)C1c1ccccc1 (stereo not given),23.1% (inactive)
14,Cn1ccnc1C(=O)/C=C/c1ccc(CC(=O)Nc2ccc(C(F)(F)F)cc2)cc1,-6.59% (active)
15,CC(C)(C)CC(C)(C)Nc1c(-c2ccc(C(F)(F)F)cc2)nc2cnccn12,100% (inactive)
16,COc1ccc(/C=C2/CN(CCC#N)C/C(=C\c3ccc(OC)cc3)C2=O)cc1,-28% (active)
17,C=C1C(=O)O[C@H]2[C@H]1CC/C(CNC(=O)/C=C/c1ccccc1F)=C\CC[C@@]1(C)O[C@@H]21,-45.5% (active)
18,COc1ccc2c(O)c(/C=C3\N=Nc4ncccc43)oc2c1C[C@@H]1CCNC[C@H]1F,-52.9% (active)
19,Cc1ccc(-n2c(-c3ccccc3)c(-c3ccccc3)c3c(SCC(=O)n4[nH]c(N)cc4=O)ncnc32)cc1,91.8% (inactive)
20,CCOC(=O)c1nn(-c2ccccc2)c(=O)c2c(N)c(C#N)c(-c3cccs3)cc12,69.9% (inactive)

row,SMILES,growth
1,N#C/C(=C\c1ccc2c(c1)OCO2)n1nnc2cc(F)c(F)cc21,6.05% (active)
2,NS(=O)(=O)N(c1cc(C(F)(F)F)cc(C(F)(F)F)c1)C1CCN(Cc2ccc(F)cc2)CC1,52.9% (inactive)
3,CCCCCCCC(=O)SCC/C=C/[C@@H]1CC(=O)NCc2nc(cs2)C2=N[C@@](C)(CS2)C(=O)N[C@@H](C(C)C)C(=O)N1,40.7% (inactive)
4,Cc1ccccc1NC(=O)c1sc2nc(C)c(C(=O)/C=C/c3ccccc3)cc2c1N,9.61% (active)
5,COc1cccc(CNC(=O)c2cccc(C3CC(=O)c4c(cc(OC)c(OC)c4OC)O3)c2)c1 (stereo not given),20.5% (inactive)
6,CC(=O)O[C@H]1CC[C@@]2(C)[C@@H](CC[C@@H]3[C@@H]2CC[C@]2(C)C=C(C=O)C[C@@H]32)C1,111% (inactive)
7,COc1cccc(CCC2C(=O)CCCC2=O)c1,115% (inactive)
8,O=C(Nc1cccc2ccccc12)c1cc2c(cc1Br)OCO2,95.4% (inactive)
9,C=CCNC(=O)c1ccc(OC)cc1,124% (inactive)
10,CC(C)(O)C(=O)O,108% (inactive)
11,CN(C)c1ncnc2c1ncn2C1CCCCO1 (stereo not given),111% (inactive)
12,Cc1c(C(N)=O)sc2ncn(CC(=O)Nc3ccc(Cl)cc3)c(=O)c12,92.1% (inactive)
13,O=C1NC(=O)C(c2coc3cc(Br)ccc23)=C1c1c[nH]c2ccccc12,3.29% (active)
14,CCN1C(=O)N(CC)C2Nn3c(s/c(=C\c4cccc(F)c4)c3=O)=NC21 (stereo not given),17.8% (inactive)
15,CC(Nc1c(C#N)cnc2ccc(-c3cncc(-c4n[nH]c(=O)o4)c3)cc12)c1ccccc1 (stereo not given),-41.7% (active)
16,COc1ccc(C2Nc3ncnc(N)c3N=C3c4ccccc4C(=O)C32)cc1 (stereo not given),86.1% (inactive)
17,COc1cc2c(O)n(CCCN3CCOCC3)c3c4cnc5cccc(c(=O)c3c2cc1OC)c54,47.1% (inactive)
18,O=C(OCc1ccc2c(Cl)cc(Cl)c(O)c2n1)c1cc2ccccc2[nH]1,-73.1% (active)
19,O=C(O)c1cn(C2CC2)c2cc(N3CCN(C(=O)N/N=C/c4cccc5ccccc45)CC3)c(F)cc2c1=O,103% (inactive)
20,COC(=O)CC(=O)C(=O)OC,95.3% (inactive)

# — PubChem BioAssay (NCI)
